The compounds below were run on heterologous cumate-inducible system (assay: relative induction of RFP reporter vs primary effector; higher = stronger activation). Details: inducer concentration 5 mM; 6 h; Cupriavidus necator H16; minimal medium + 0.4% gluconate.
Experimental: (§1)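 Orthogonality screen of 21 primary inducers against 21 transcription factor/inducible promoter–mRFP biosensors in C. necator H16 in minimal medium, robotic 96-well format, 5 mM inducer, 30 °C. OD-normalised RFP fluorescence was read 6 h later and expressed as relative induction (%) = 100 × (FL compound − FL uninduced)/(FL primary inducer − FL uninduced); mean of n=4. Cognate pairs (100% by definition) omitted.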
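For relative induction of RFP reporter vs primary effector (background-corrected) in this document: RFP excited at 585 nm with emission read at 620 nm, culture medium blanks subtracted from fluorescence and absorbance prior to normalisation.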

SMILES	relative induction of RFP reporter
C=C(CC(=O)O)C(=O)O [itaconate]	-0.202%
O=C(O)CCO [3-hydroxypropanoate]	-0.514%
O=C(O)C(O)C(O)C(=O)O (stereo unspecified) [tartrate]	-0.8%
CC(=O)C(C)O (stereo unspecified) [acetoin]	-1.61%
O=C(O)C1CCCCC1 [cyclohexane-1-carboxylate]	2.49%
OC1OC[C@H](O)[C@H](O)[C@H]1O (mixture of isomers) [L-arabinose]	-0.337%
O=C(O)C(=O)c1ccccc1 [phenylglyoxylate]	-1.12%
O=C(O)c1ccc(O)c(O)c1 [3,4-dihydroxybenzoate]	-0.667%
C=CC(=O)O [acrylate]	0.803%
O=C(O)c1ccccc1 [benzoate]	-1.2%
N[C@@H](Cc1ccc(O)cc1)C(=O)O [L-tyrosine]	-2.72%
NCCC(=O)O [β-alanine]	-1.44%
O=C(O)CS(=O)(=O)O [sulfonatoacetate]	0.916%
O=CO [formate]	-0.422%
Nc1ccccc1C(=O)C[C@H](N)C(=O)O [L-kynurenine]	-0.886%
O=C(O)c1ccccc1O [salicylate]	0.792%
O=c1[nH]c(=O)c2nc[nH]c2[nH]1 [xanthine]	-0.479%
N[C@@H](Cc1ccccc1)C(=O)O [L-phenylalanine]	-2.37%

The compounds below were run on heterologous itaconate-inducible system in the same assay as above. Details: inducer concentration 5 mM; 6 h; Cupriavidus necator H16; minimal medium + 0.4% gluconate.
Experimental: as §1

SMILES	relative induction of RFP reporter
O=C(O)CCO [3-hydroxypropanoate]	0.017%
O=C(O)C(O)C(O)C(=O)O (stereo unspecified) [tartrate]	0.359%
CC(=O)C(C)O (stereo unspecified) [acetoin]	0.0808%
O=C(O)C1CCCCC1 [cyclohexane-1-carboxylate]	0.233%
OC1OC[C@H](O)[C@H](O)[C@H]1O (mixture of isomers) [L-arabinose]	0.00235%
O=C(O)C(=O)c1ccccc1 [phenylglyoxylate]	-0.288%
O=C(O)c1ccc(O)c(O)c1 [3,4-dihydroxybenzoate]	0.251%
C=CC(=O)O [acrylate]	0.117%
O=C(O)c1ccccc1 [benzoate]	-0.0216%
N[C@@H](Cc1ccc(O)cc1)C(=O)O [L-tyrosine]	0.264%
NCCC(=O)O [β-alanine]	-0.489%
O=C(O)CS(=O)(=O)O [sulfonatoacetate]	0.693%
O=CO [formate]	0.516%
Nc1ccccc1C(=O)C[C@H](N)C(=O)O [L-kynurenine]	-0.412%
O=C(O)c1ccccc1O [salicylate]	-0.0867%
O=c1[nH]c(=O)c2nc[nH]c2[nH]1 [xanthine]	0.00052%
N[C@@H](Cc1ccccc1)C(=O)O [L-phenylalanine]	-0.26%

Each compound was assayed on AcoR/P_H16_RS19445 acetoin biosensor (pEH052) (assay: relative induction of RFP reporter vs primary effector (background-corrected); higher = stronger activation of the biosensor). Details: inducer concentration 5 mM; 6 h; Cupriavidus necator H16; minimal medium + 0.4% gluconate.
Experimental: (§2)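 C. necator H16 strains, each carrying one of 21 transcription factor/inducible promoter–mRFP biosensor plasmids, were grown in minimal medium in 96-well plates (robotic platform). Each was exposed to 46 structurally or metabolically related compounds at 5 mM at 30 °C. OD-normalised RFP fluorescence was read 6 h later and expressed as relative induction (%) = 100 × (FL compound − FL uninduced)/(FL primary inducer − FL uninduced); mean of n=4.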

SMILES	relative induction of RFP reporter
Oc1ccccc1O [catechol]	1.82%
Oc1ccc(O)cc1 [hydroquinone]	4.27%
NC(=O)CC[C@H](N)C(=O)O [L-glutamine]	-1.76%
Cn1c(=O)c2c(ncn2C)n(C)c1=O [caffeine]	3.23%
O=CC(=O)O [glyoxylate]	-0.798%
NCC(O)C(=O)O (stereo unspecified) [3-amino-2-hydroxypropanoate]	-0.589%
O=C(O)C(O)c1ccccc1 (stereo unspecified) [mandelic acid]	4.07%
O=C(O)C(O)C(=O)O [tartronic acid]	0.914%
N[C@@H](Cc1c[nH]c2ccccc12)C(=O)O [L-tryptophan]	-1.3%
CCC(=O)O [propanoate]	-1.68%
CC(N)CC(=O)O (stereo unspecified) [3-aminobutanoate]	0.0935%
CCCC(=O)O [butyric acid]	-2.08%

These compounds were tested on AraC/P_araBAD L-arabinose biosensor (pEH176) in the same assay as above. Details: inducer concentration 5 mM; 6 h; Cupriavidus necator H16; minimal medium + 0.4% gluconate.
Experimental: as §2

SMILES	relative induction of RFP reporter
Oc1ccccc1O [catechol]	-0.00935%
Oc1ccc(O)cc1 [hydroquinone]	0.188%
NC(=O)CC[C@H](N)C(=O)O [L-glutamine]	-0.022%
Cn1c(=O)c2c(ncn2C)n(C)c1=O [caffeine]	0.0778%
O=CC(=O)O [glyoxylate]	0.00961%
NCC(O)C(=O)O (stereo unspecified) [3-amino-2-hydroxypropanoate]	0.017%
O=C(O)C(O)c1ccccc1 (stereo unspecified) [mandelic acid]	0.0229%
O=C(O)C(O)C(=O)O [tartronic acid]	-0.0176%
N[C@@H](Cc1c[nH]c2ccccc12)C(=O)O [L-tryptophan]	0.00791%
CCC(=O)O [propanoate]	-0.00959%
CC(N)CC(=O)O (stereo unspecified) [3-aminobutanoate]	-0.0347%
CCCC(=O)O [butyric acid]	-0.0107%

The compounds below were run on BenM/P_H16_RS09790 benzoate biosensor (pEH148) in the same assay as above. Details: inducer concentration 5 mM; 6 h; Cupriavidus necator H16; minimal medium + 0.4% gluconate.
Experimental: as §2

SMILES	relative induction of RFP reporter
Oc1ccccc1O [catechol]	9.72%
Oc1ccc(O)cc1 [hydroquinone]	0.0575%
NC(=O)CC[C@H](N)C(=O)O [L-glutamine]	-0.0444%
Cn1c(=O)c2c(ncn2C)n(C)c1=O [caffeine]	0.0418%
O=CC(=O)O [glyoxylate]	-0.0259%
NCC(O)C(=O)O (stereo unspecified) [3-amino-2-hydroxypropanoate]	-0.00343%
O=C(O)C(O)c1ccccc1 (stereo unspecified) [mandelic acid]	0.175%
O=C(O)C(O)C(=O)O [tartronic acid]	0.0119%
N[C@@H](Cc1c[nH]c2ccccc12)C(=O)O [L-tryptophan]	-0.0226%
CCC(=O)O [propanoate]	-0.0373%
CC(N)CC(=O)O (stereo unspecified) [3-aminobutanoate]	0.00428%
CCCC(=O)O [butyric acid]	-0.0464%
